Compound activity as filed in PubChem BioAssay.
Sampled rows, rich in hits. Any-hit rate of the full collection: about 12%.
Sfp PPTase inh – inhibitors of Bacillus subtilis Sfp phosphopantetheinyl transferase; hit rate 3.5% among 310,000; Biochemical Sfp PPTase activity, qHTS; AID 1490; Potency, µM, for inactives: largest response in the series, negative = inhibition, most hits filed as inhibitors;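 note: the enzyme is Sfp with the accession as filed and its product quenches rhodamine fluorescence; 0% = enzyme reaction without inhibitor and -100% = no enzyme wells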
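Step 1, compound plus 15 nM Sfp-PPTase, 15 min, room temperature. Step 2, add rhodamine-CoA (5 uM) and BHQ-2-YbbR (12.5 uM). Step 3, read 525/598 nm fluorescence at 0 and 30 min.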
G9a block – inhibitors of human histone lysine methyltransferase G9a; G9a H3K9 monomethylation, AlphaScreen, 2 h; Q96KQ7; hit rate 8.8% among 350,000; Potency, µM (series often up to 102 µM), without a hit: top-dose activity, negative = inhibition, actives largely listed as inhibitors; note: % is set by controls: 0 for no effect and ±100 for the full control effect; nearly all actives have a fitted effect of over 75% in size
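G9a (20 nM) preincubated 15 min RT with compounds, then 500 nM biotinylated H3K9 peptide and 20 uM SAM added; 2 h RT reaction. Monomethyl-H3K9 product detected by AlphaScreen with anti-H3K9me1 antibody, streptavidin donor and anti-rabbit IgG acceptor beads.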
BAZ2B block – inhibitors of human BAZ2B bromodomain; Potency, µM (top dose mostly 114 µM), for inactives: top-dose activity change, negative = inhibition, hits mostly inhibitors; hit rate 4.4% among 360,000; AlphaScreen BAZ2B-H3K14Ac peptide displacement; AID 504333; Q9UIF8; note: % is set by controls: 0 for no effect and ±100 for the full control effect; nearly all actives have a fitted effect of over 60% in size
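Protein-peptide AlphaScreen: BAZ2B 50 nM, b-H3K14Ac 50 nM, 1x PBS pH 7.4 + 0.01% Tween-20. Preincubation 30 min RT; cpd 30 min RT (top 110 uM); beads 20 min RT, light-protected.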
JMJD2A Tudor – blocks the human JMJD2A Tudor domain; O75164; AlphaScreen JMJD2A-Tudor / H3K4me3 peptide binding; Potency, µM (highest dose often 114 µM), inactives show at the top dose activity change, negative = inhibition, usual class: inhibitors; hit rate 4.4% among 390,000; AID 504339; note: % is set by controls: 0 for no effect and ±100 for the full control effect; nearly all actives have a fitted effect of over 50% in size
Target sequence (O75164 whole entry, looked up, the tested form may be a part): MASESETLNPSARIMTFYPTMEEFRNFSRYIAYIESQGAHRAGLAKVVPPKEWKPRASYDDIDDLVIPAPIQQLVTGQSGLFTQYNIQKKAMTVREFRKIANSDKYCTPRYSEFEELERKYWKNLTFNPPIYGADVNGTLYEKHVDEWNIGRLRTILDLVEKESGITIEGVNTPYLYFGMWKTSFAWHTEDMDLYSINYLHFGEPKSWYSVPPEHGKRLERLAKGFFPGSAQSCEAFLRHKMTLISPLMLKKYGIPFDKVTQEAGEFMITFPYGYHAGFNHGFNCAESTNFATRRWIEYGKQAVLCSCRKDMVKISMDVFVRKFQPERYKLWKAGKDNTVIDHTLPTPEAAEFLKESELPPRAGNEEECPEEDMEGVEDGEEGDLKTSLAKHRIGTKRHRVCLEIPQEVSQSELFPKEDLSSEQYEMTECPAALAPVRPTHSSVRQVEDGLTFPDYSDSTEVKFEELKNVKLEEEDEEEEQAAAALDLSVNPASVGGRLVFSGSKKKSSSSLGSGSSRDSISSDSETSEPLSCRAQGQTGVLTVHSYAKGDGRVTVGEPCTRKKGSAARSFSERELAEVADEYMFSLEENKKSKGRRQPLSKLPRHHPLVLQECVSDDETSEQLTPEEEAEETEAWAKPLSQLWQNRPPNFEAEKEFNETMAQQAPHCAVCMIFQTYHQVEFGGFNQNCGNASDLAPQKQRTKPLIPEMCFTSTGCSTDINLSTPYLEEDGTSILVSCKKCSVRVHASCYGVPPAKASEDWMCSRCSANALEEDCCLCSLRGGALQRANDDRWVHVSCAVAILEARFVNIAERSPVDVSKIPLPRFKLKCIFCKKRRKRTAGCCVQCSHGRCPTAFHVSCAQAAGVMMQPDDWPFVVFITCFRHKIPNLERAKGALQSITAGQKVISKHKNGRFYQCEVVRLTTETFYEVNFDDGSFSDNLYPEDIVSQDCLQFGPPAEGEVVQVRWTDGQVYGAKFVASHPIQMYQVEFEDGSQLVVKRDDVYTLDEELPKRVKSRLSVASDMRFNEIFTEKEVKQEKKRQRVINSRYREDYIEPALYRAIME
HP1b chromo inh – blocks HP1-beta chromodomain binding to methylated histone tails | AlphaScreen HP1-beta / biotin-H3K9me3 peptide binding | Potency, µM (top dose mostly 114 µM), for inactives: at the top dose activity change, negative = inhibition, usual class: inhibitors | hit rate 0.56% among 390,000; note: nearly all actives have a fitted effect of over 70% in size
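AlphaScreen: HP1-beta (50 nM) preformed 30 min with biotin-H3(1-18)K9me3 peptide (50 nM) in PBS pH 7.4, 0.01% Tween-20. Compound added for 30 min at RT, then streptavidin donor/nickel chelate acceptor beads (10 ug/mL) for 30 min.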
L3MBTL1 block – blocks human L3MBTL1. AlphaScreen L3MBTL1–H3K9me1 peptide binding. Potency, µM (top dose mostly 57.1 µM), for inactives: top-dose activity, negative = inhibition, actives largely listed as inhibitors. AID 485360. hit rate 0.66% among 230,000; note: % is set by controls: 0 for no effect and ±100 for the full control effect; nearly all actives have a fitted effect of over 60% in size
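Displacement of a biotinylated histone H3(1-15) peptide monomethylated at Lys9 (75 nM) from L3MBTL1 (50 nM) was measured by AlphaScreen after a 30 min room-temperature compound incubation; cefsulodin titration served as intraplate control.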
Active calls of the source: *; ? = inconclusive; . = not tested or not shown; ! = not confirmed by another sample; [ ] = remark or other dose. Calls come from the whole dose curve; as a rule, active = well fitted curve in the direction sought with a large enough effect; inconclusive = small, poorly fitted or top-dose-only effect, or another doubt; inactive = no such curve, though single readings can be large; an effect the other way counts as inactive or inconclusive. Potency is the fitted concentration of half-maximal effect.

SMILES	Sfp PPTase inh	G9a block	BAZ2B block	JMJD2A Tudor	HP1b chromo inh	L3MBTL1 block
COc1ccc2oc(C(=O)Nc3ccccc3N3CCOCC3)c(C)c2c1	.	45µM*	8%	-13%	10%	2%
O=C1CCCC2=C1C(c1ccc(O)c(O)c1)Nc1ccc3ccccc3c12 (centres undefined)	.	.	.	28µM*	?	.
Cc1cc(C)n(-c2nc(NC(C)C)nc(NC(C)(C)C)n2)n1	.	.	.	-23%[57.1 µM]	26%[57 µM]	.
COc1cccc(C2c3c(ncn(-c4ccccc4OC)c3=N)Oc3ccc4ccccc4c32)c1 (centres undefined)	.	.	.	56µM*	.	.
Cc1ccc2c(CSc3nnc(C4CC4)n3N)cc(=O)oc2c1C	3%	-18%[59 µM]	.	-10%	16%	6%
COc1ccc(/C=C2\C(=O)ON=C2c2ccccc2)cc1OC	22µM*	?	2%	-11%	46%	-5%
CCOc1ccc(S(=O)(=O)NCc2ccncc2)cc1NC(=O)c1ccccc1	.	56µM*	3%	-14%	15%	6%
Cc1ccc(C(=O)OCc2cc3ccccc3[nH]c2=O)cc1	12%	-5%	2%	-12%	16%	7%
Cc1nn2c(=O)cc(COC(=O)c3ccccc3NC(=O)C3CCCCC3)nc2s1	.	33%[59 µM]	2%	4%	30%	.
CCC(NC(=O)CCl)c1ccc(C)cc1 (centres undefined)	18%	-40%	-22%	56µM*	-12%	4%
OC(COCc1ccccc1F)CN1CCCCC1 (centres undefined)	.	.	.	-6%	18%	.
c1ccc(COc2ccccc2CNC2CCCC2)cc1	-4%	-16%	-10%	-18%	19%	30%[11.4 µM]
O=C1/C(=C\c2cccs2)Sc2ccc3ccccc3c21	-1%	7.9µM*	?	?	?	-25%
Cc1c(C(=O)NCc2cccc(Cl)c2)sc2nc3n(c(=O)c12)CCCC3	.	16µM*	18µM*	79µM*	61%	.
COc1ccc(C2CC(=O)c3cc(-c4nc(-c5cccc(Cl)c5)cs4)c(=O)[nH]c3C2)cc1 (centres undefined)	.	-7%[59 µM]	1%	-1%	53%	.
COc1ccccc1-c1n[nH]c(=S)n1N	45µM*	13µM*	?	?	16%	.
COc1ccc(NC(=O)CC2C(=O)N(c3ccc(OC)cc3)C(=O)N2C(C)C)cc1 (centres undefined)	23%	56µM*	?	-18%	31%	.
Cc1ccc(CSc2nnc(SCC(=O)N/N=C/C=C/c3ccco3)s2)cc1	40µM*	?	50µM*	-13%	5%	?
O=C(O)c1ccc(Nc2nc3ccccc3nc2NS(=O)(=O)c2cccs2)cc1	28%	50µM*	-10%[57.1 µM]	-23%	53%	.
Cc1cccc(OCC(=O)NCc2ccc3c(c2)CCN3C(=O)c2ccc(Cl)cc2)c1	.	-4%[59 µM]	1%	-16%	30%	.
COc1ccc(/C=C2/SC(=S)N(NS(=O)(=O)c3ccc(C)cc3)C2=O)cc1	-10%	?	40µM*	?	?	.
N[C@H](C(=O)N[C@@H]1C(=O)N2C(C(=O)O)=C(Cl)CS[C@@H]12)c1ccccc1	35µM*!	8.9µM*!	.	.	.	.
O=C1C2CC=C(Cl)CC2C(=O)N1CC1OCCc2ccccc21 (centres undefined)	-15%	?	-10%	-4%	35%	.
Cc1ccc(N2CCN(C(=O)c3cccn4c(=O)c5ccc(Cl)cc5nc34)CC2C)cc1 (centres undefined)	.	-3%[59 µM]	6%	-17%	30%	.
COc1cc(/C=C2\C(=N)N3N=C(S(C)(=O)=O)SC3=NC2=O)cc(OC)c1OCCOc1ccccc1C	-25%	?	56µM*	79µM*	?	.
SMILES	Sfp PPTase inh	G9a block	BAZ2B block	JMJD2A Tudor	HP1b chromo inh	L3MBTL1 block
O=C(NC(NC(=S)Nc1ccc(F)c([N+](=O)[O-])c1)C(Cl)(Cl)Cl)C(c1ccccc1)c1ccccc1 (centres undefined)	11%	.	.	.	.	.
CC(C)NS(=O)(=O)c1cc(F)ccc1CN1C(=O)c2cccnc2C1=O	4%	-36%[12.7 µM]	?	?	32%	.
CCOc1ccc(-n2c(-c3ccccc3)c[nH]c2=S)cc1	-24%	1.3µM*	-11%	?	25%	.
Cc1cccc(OCc2cc(-c3ccccc3)no2)c1C	-5%	399%	208%	197%	205%	.
O=C(CSC(=S)N1CCOCC1)c1cc2ccccc2oc1=O	-4%	71µM*	-24%	-30%	-3%	.
CC(CNC(=O)c1cc(-c2ccccc2)n[nH]1)c1ccccc1 (centres undefined)	.	-4%[59 µM]	-8%	-11%	29%	.
COc1cccc(Nc2ncnc3sccc23)c1	-11%	-8%	13%	-1%	39%	.
O=C(CSc1ccccn1)Nc1cccc([N+](=O)[O-])c1	-26%	11µM*	-15%	-25%	-1%	11%
CC1CCN(CCCCOc2ccc(C(=O)c3ccccc3)cc2)CC1	-23%	35µM*	-14%	-21%[11.4 µM]	-1%	.
CN1CCc2c(sc3c2C(=O)NC(c2ccc(-c4cccc(Cl)c4)o2)N3)C1 (centres undefined)	50µM*	.	40µM*	50µM*	?	-16%
Cc1ccc(NC(=O)C(C)SCc2nc3sc(C)c(C)c3c(=O)[nH]2)nc1 (centres undefined)	.	14µM*	3%	-13%	28%	8%
COc1ccc(C(=O)/C=C/NCc2ccc(C)cc2)cc1	.	.	.	-2%[11.4 µM]	47%	.
CC(C)(C)Cc1nnc(NC(=O)CN2C(=O)c3ccccc3C2=O)s1	?	35µM*	-26%	-1%	?	2%
COc1ccc(CN(Cc2ccccc2)C(=O)c2ccccc2O)cc1	.	.	.	68%	.	.
